# Paper PMC12136788
# In all, about 5,800 sequences were measured (“enrichment r”: median about 0.68, highest 2% from about 11 on). The sample as a whole holds a higher share of the highest values than the screen did.
# T1: UNK ZnF1-6 (called full-length) (human, UniProt Q9C0B0 30-357)
# T1 sequence: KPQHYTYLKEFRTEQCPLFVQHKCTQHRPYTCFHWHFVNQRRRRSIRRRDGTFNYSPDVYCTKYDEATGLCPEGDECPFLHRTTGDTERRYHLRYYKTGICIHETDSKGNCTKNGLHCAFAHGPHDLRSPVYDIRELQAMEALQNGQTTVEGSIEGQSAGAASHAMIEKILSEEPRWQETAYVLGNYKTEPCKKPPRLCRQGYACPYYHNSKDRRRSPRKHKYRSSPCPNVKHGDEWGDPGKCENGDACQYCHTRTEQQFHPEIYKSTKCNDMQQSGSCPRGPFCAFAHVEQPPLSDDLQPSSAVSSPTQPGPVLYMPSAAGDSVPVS
# B1: chr19:582815:582998:+|CDS_3pUTR|ENSG00000172270|msi1_unk|total|mutant (ssRNA)
# RNA: GGGAGUUCUACAGUCCGACGAUCUCAUACACUUCCUUCUUUUUUAAAAAAGUUGGGUUUUCUCCAUUCAGGAUUCUGUUCCUCCGGUUUUUUUCCUUCUGAAGUGUUUCACGAGAGCCCGGGAGCUGCUGCCCUGCGGCCCCGCAACAGAGGAUUGAGCAUCA
# B2: ENSG00000165868:stop:overlap|stop_codon|ENSG00000165868|stop_codon|NA|stop_codon (ssRNA)
# RNA: GGGAGUUCUACAGUCCGACGAUCAGCAGCCGGCCAAGCAGUUCAUGAGACAAGCUGCCUACCAGGCGGACCCUAUGGAUCUUUAGGAGUAGAUUAUGAGUUCGAAAAACUUCUGUAUAAAAUAUUUGGAGAGGAUUUUAUUGACAACAGAGGAUUGAGCAUCA
# B3: ENSG00000124766:be:win_601|CDS|ENSG00000124766|bound_else_gene|NA|bound_elsewhere_windowed (ssRNA)
# RNA: GGGAGUUCUACAGUCCGACGAUCUCCAAAGUGGCGGGCGGCGCGGGCGGUGGGGUUAGCAAACCGCACGCCAAGCUCAUCCUGGCAGGCGGCGGCGGCGGCGGGAAAGCAGCGGCUGCCGCCGCCGCCUCCUUCGCCGCCGAACAACAGAGGAUUGAGCAUCA
# B4: ENSG00000136451:be:win_2551|3pUTR|ENSG00000136451|bound_else_gene|NA|bound_elsewhere_windowed (ssRNA)
# RNA: GGGAGUUCUACAGUCCGACGAUCUCACUAGAGUUUAUGUCUUAUAUUAAAUUGUAUACAGUUUUUAUUCUAACCACUAACUAGGUAGUGUAUGCCCCUUCAGAACAUGCAGAGUGUAUCUUUUUUUAAAUUUCUCCUUCCGUUCAACAGAGGAUUGAGCAUCA
# B5: chr7:6403584:6403671:+|3pUTR|ENSG00000136238|msi1_unk|FALSE|overlapping (ssRNA)
# RNA: GGGAGUUCUACAGUCCGACGAUCUUUUCUAGUAACUAGGUGUAAAAAUCAUGUGUUGCAGCUUUAUAGUUUUUAAAAUAUUUUAGAUAAUUCUUAAACUAUGAACCUUCUUAACAUCACUGUCUUGCCAGAUUACCGACACUGCAACAGAGGAUUGAGCAUCA
# B6: chr12:76028505:76028606:-|3pUTR|ENSG00000139289|msi1|FALSE|unique (ssRNA)
# RNA: GGGAGUUCUACAGUCCGACGAUCAAGUCUUGGUCAGUAUUUUUCCAGCAUUUAAAUUGAAACGGUCAGUAUUAGACCACUGCUAGGUUAUGUAGUCAAGAAAUAAAAAUAGAAUUACAUGCUACAGAUGUCUUUAUUCUCCUUCAACAGAGGAUUGAGCAUCA
# B7: chr3:160434497:160434598:+|3pUTR|ENSG00000113810|msi1|FALSE|bound_elsewhere (ssRNA)
# RNA: GGGAGUUCUACAGUCCGACGAUCUUUAUGAUAGGUUUAUCCGGGUACUAAAUGCAUUUCAACUUGAUAGUUUCAACUUAUGAUAGGUUUACCAGGAUGUAGUCCCACUGUUGAGGAGCAUCUAUUUAGGGGUUAAUUACUUUACAACAGAGGAUUGAGCAUCA
# B8: chr2:48379045:48379146:+|3pUTR|ENSG00000170802|unk|FALSE|unique (ssRNA)
# RNA: GGGAGUUCUACAGUCCGACGAUCCCUUAUCCUCUUUUCUGAUGUAGCAUAAAAAUUGUCCCGGUUUGAGUUAUAACUGCCAGUAGAUGACCAGUCACAAGUGAACCACUUCUCAGUUGCCAAUCUUUGCUCAUAUUAAAAACACAACAGAGGAUUGAGCAUCA
# B9: ENSG00000136451:be:win_2501|3pUTR|ENSG00000136451|bound_else_gene|NA|bound_elsewhere_windowed (ssRNA)
# RNA: GGGAGUUCUACAGUCCGACGAUCUCCCAAUCAGAGCCUGUUGAUAUUACAACAGGGACAGAUGUGUUAGUUGCUCACUAGAGUUUAUGUCUUAUAUUAAAUUGUAUACAGUUUUUAUUCUAACCACUAACUAGGUAGUGUAUGCAACAGAGGAUUGAGCAUCA
# B10: chr1:150647640:150647741:-|3pUTR|ENSG00000143457|unk|FALSE|unique (ssRNA)
# RNA: GGGAGUUCUACAGUCCGACGAUCAGAUUCAAUUACCUGGAUGUCAAAGUCCUAGAGCCAGAAAUAUAUUCUCUCAUCCCUCUUAGCAUUCUCUUGCUCCCUCAUUCACUAGGGCAAAUGUCUAAAUGAAGAAAAGUCUCUCUCCAACAGAGGAUUGAGCAUCA
# B11: chr1:109062613:109062715:-|3pUTR|ENSG00000197780|unk|total|mutant (ssRNA)
# RNA: GGGAGUUCUACAGUCCGACGAUCAGUUCUGAAUACACAGGUUUUGUGUGUAUUUACUCUAUGUAUUAAAUUAUUAUUGCCCUCCGUUUAAAGUAAGGAUUACAAUUGGAUUUAAGCCGAUCACUGAAUGUUAUUGUUUAUGAACAACAGAGGAUUGAGCAUCA
# B12: chrX:80717640:80717741:-|CDS|ENSG00000165288|msi1|FALSE|unique (ssRNA)
# RNA: GGGAGUUCUACAGUCCGACGAUCCUGAGAAGUCCAAACAUGGACAUAUCUUCUUCCCCAAACAUCAGGCUUCGAAGACAUAGUAGUCAAAUUGAAGGUGUUAGACAAAUGCAUAACAAUGCUCCUCGGAGCCAGAUGGCCACUCAACAGAGGAUUGAGCAUCA
# B13: chr6:37331633:37331734:+|3pUTR|ENSG00000065491|unk|FALSE|unique (ssRNA)
# RNA: GGGAGUUCUACAGUCCGACGAUCCCGUUCCCCUUCUGCCCCAGUCUGAGCCAGUGAGGGGUAGCUUUUUAAAACCAUUAUUCUAGAUGGAGGAGGCACUGAUGCUUGUAACUCUGGAAAGAGGCCUACACCCAAGGGCUAGGACAACAGAGGAUUGAGCAUCA
# B14: chr9:91409354:91409467:-|CDS|ENSG00000165030|unk|total|mutant (ssRNA)
# RNA: GGGAGUUCUACAGUCCGACGAUCAAUGAAAGACAGUGGCUACAAAGUUUCUGACCCAGAGAACUUGUAUUUGAAGCAGGGGACCGCAAACUUAUCUGCAGAGGUUGUCUCACUCAAGAGACUUACCGCCACACAACCAAUCUCCAACAGAGGAUUGAGCAUCA
# Biological target: T1, UNK ZnF1-6 (called full-length)
# Assay: nsRBNS (natural sequence RNA bind-n-seq); RBNS binding buffer (assumed for nsRBNS): 25 mM Tris pH 7.5, 150 mM KCl, 3 mM MgCl2, 0.01% Triton X-100, 500 ug/ml BSA, 20 U/ml SUPERase-In, 4 C; UNK is unkempt and MSI1 is Musashi-1; names of the RNAs are library labels; protein concentration not given here; high values mean tight binding
row,Binder,binding signal [enrichment R]
1,B1,0.504
2,B2,0.728
3,B3,0.449
4,B4,11.6
5,B5,3.16
6,B6,0.83
7,B7,2.3
8,B8,0.685
9,B9,12.3
10,B10,0.623
11,B11,0.999
12,B12,0.592
13,B13,2.05
14,B14,0.615
